Data taken from PubChem BioAssay (NCI).
About 83,000 compounds went through this panel and 20% of them were active in at least one assay; those are over-represented in the sample as a whole.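 Activity criterion: percent growth below 10, measured after cells in 96-well plates were exposed to a single compound concentration for 48 hours.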 Unmarked numbers belong to inactive results. Activity calls are given as the source filed them.

What was measured:
Experiment in all cases: NCI-60 one-dose screen, 48 h (100 = growth as untreated, 0 = no growth, -100 = all killed)
Conditions in all cases: 10 µM unless noted
[1] = system: NCI-H23 lung
[2] = system: NCI-H226 lung
[3] = system: NCI-H322M lung
[4] = system: HOP-62 NSCLC
[5] = system: NCI-H460 lung
[6] = system: HOP-92 NSCLC
[7] = system: NCI-H522 lung
[8] = system: A549/ATCC NSCLC
[9] = system: 786-0 renal
[10] = system: COLO 205 colon
[11] = system: DU-145 prostate
[12] = system: K-562 leukemia
[13] = system: MALME-3M melanoma
[14] = system: MDA-MB-231 breast
[15] = system: RXF 393 renal
[16] = system: SF-268 CNS
[17] = system: SF-295 CNS
[18] = system: SF-539 CNS
[19] = system: UACC-257 melanoma
[20] = system: M14 melanoma

SMILES | growth [1] | growth [2] | growth [3] [%] | growth [4] [%] | growth [5] | growth [6] | growth [7] | growth [8] | growth [9] | growth [10] | growth [11] | growth [12] | growth [13] | growth [14] | growth [15] | growth [16] | growth [17] | growth [18] | growth [19] | growth [20]
CC(C)(C)n1cc(-c2ccnc(NCCNS(=O)(=O)c3ccc(C(F)(F)F)cc3)c2)c(-c2cccc(O)c2)n1 | 55.8% | 67.2% | 74.9 | 71.5 | 21.2% | 35.4% | 49% | 41.1% | 33.9% | -33.8% (active) | 75.7% | 7.42% (active) | 42.3% | 46% | 37% | 56.6% | 44.3% | 54% | 47.2% | 44.7%
N=C(N)c1ccc(-c2ccc(-c3ccc4ccccc4c3)s2)cc1 | 88.7% | 96.7% | 97 | 97.6 | 99.7% | 79.3% | 104% | 71.5% | 95% | 97.9% | 99.6% | 1.51% (active) | 105% | 95.4% | 61.6% | 94.7% | 102% | 97% | 106% | 99.6%
COc1ccc(-c2ccc(-c3ccc(C(=N)N)cn3)s2)cc1OC | 94% | 96.3% | 97.7 | 91.4 | 99.5% | 69.3% | 100% | 100% | 100% | 103% | 97.5% | 41.8% | 94.9% | 89% | 121% | 101% | 99.1% | 83.4% | 114% | 97.4%
COc1ccc(/C=C2\N=C(c3ccccc3)N(C(=O)c3ccccc3O)NC2=O)cc1 | 89.7% | 101% | 105 | 99.1 | 98.7% | 75.5% | 100% | 97.3% | 89.8% | 112% | 110% | 86.5% | 89.9% | 84.6% | 105% | 108% | 92.9% | 95.3% | 110% | 98.8%
C=C(C)[C@@H]1CC[C@]2(C(=O)O)CC[C@]3(C)[C@H](CC[C@@H]4[C@@]5(C)C[C@@H](CC#Cc6ccc(C(F)(F)F)cc6)[C@H](O)C(C)(C)[C@@H]5CC[C@]43C)[C@@H]12 | 2.55% (active) | 3.81% (active) | 35.2 | 10 | 15.1% | -16.9% (active) | -19.1% (active) | 10.3% | 19.2% | 21.1% | 22.6% | 7.68% (active) | -43.3% (active) | -10% (active) | -34.4% (active) | 12.6% | -21.6% (active) | -59.5% (active) | 7.33% (active) | -51.7% (active)
COC(=O)c1cc2cc(-c3ccc(OC)cc3)cnc2[nH]1 | 36.8% | 45.1% | 50.4 | 50.3 | 6.52% (active) | 0.19% (active) | -52.2% (active) | 24.9% | 37.1% | 0.277% (active) | 18.1% | 8.43% (active) | 56.3% | 57.1% | -36.4% (active) | 45.5% | 0.983% (active) | -27.2% (active) | 51.3% | 14.3%
CCOC(=O)c1cn2c3c(cccc3c1=O)C(=O)/C(=C/c1cccc(Cl)c1Cl)C2 | 93% | 83% | 97.4 | 81.8 | 107% | 63.8% | 73.1% | 98.2% | 90.6% | 117% | 106% | 91% | 116% | 89.5% | 87% | 87.9% | 95.8% | 101% | 87.5% | 98.7%
C=C1CCC2C3(C)COC(C)(C)OC3CCC2(C)C1C/C=C1/C(=O)OCC1Oc1ccccc1OC (stereo not given) | 92.2% | 79.7% | 96.6 | 105 | 102% | 116% | 17.5% | 97.7% | 99.9% | 102% | 78.9% | 21.7% | 112% | 103% | 93.3% | 99.7% | 101% | 83% | 85.3% | 72.3%
O=C(O)C1CCCCN1c1nc(Cl)nc(Cl)n1 (stereo not given) | 98.9% | 89.1% | 106 | 101 | 105% | 106% | 93.3% | 101% | 105% | 106% | 107% | 103% | 108% | 110% | 113% | 99.2% | 101% | 92.6% | 100% | 108%
Cc1nc2ncccc2nc1Nc1ccc(S(=O)(=O)Nc2cncs2)cc1 | 85% | 92.5% | 101 | 94 | 97.1% | 65.4% | 103% | 103% | 96.3% | 98.9% | 107% | 109% | 103% | 84% | 112% | 98.2% | 107% | 106% | 101% | 99.6%
COc1cc(NC(=O)SC2=NCCS2)cc(OC)c1 | 95% | 98.7% | 110 | 108 | 101% | 84.7% | 86.4% | 101% | 101% | 109% | 101% | 93.6% | 102% | 110% | 120% | 106% | 113% | 90.6% | 104% | 103%
COc1ccc2[nH]c(C(=O)OCc3ccc4c(Cl)cc(Cl)c(O)c4n3)cc2c1 | -23.9% (active) | -59% (active) | 54.3 | 28.2 | -35.2% (active) | -78.6% (active) | -76.8% (active) | 5.45% (active) | -83.1% (active) | -75% (active) | -98.2% (active) | -13.7% (active) | -79.9% (active) | -75.9% (active) | -93% (active) | -72.9% (active) | 67.8% | -96.4% (active) | -77.3% (active) | -78.2% (active)
C=C1CCC[C@]2(C)CCC[C@H](C)[C@@H](OC(C)=O)[C@@H]3OC(=O)C(=C)[C@@H]3C[C@H]1O2 | 74.5% | 78.6% | 99 | 99.9 | 74.7% | 24% | -6.33% (active) | 83.3% | 91.3% | 103% | 85.5% | 61.7% | 97.9% | 70.7% | 70.1% | 88.7% | 80.2% | 88.2% | 74.3% | 83.2%
COc1ccc2c(c1)OC1=C(C(=O)OC1)C2c1cc(OC)c2c(c1)OCO2 (stereo not given) | 46.2% | 21.3% | 49 | 29.6 | 4.22% (active) | 55% | 4.87% (active) | 14.4% | 20.5% | -38.1% (active) | -17.9% (active) | 7.46% (active) | 51.2% | 9.12% (active) | 16.5% | 19.7% | 9.01% (active) | 1.82% (active) | 67.8% | 7.05% (active)
Cn1c(=O)cc(NC(=O)CN2CCN(c3cc4c(cc3F)c(=O)c(C(=O)O)cn4C3CC3)CC2)[nH]c1=O | 99.9% | 95.5% | 102 | 98.9 | 105% | 99.8% | 91.7% | 98.8% | 102% | 106% | 103% | 100% | 104% | 98.5% | 102% | 92.7% | 101% | 102% | 100% | 96.5%
CCN(CC)CCOc1ccc(Cl)c(C)c1 | 91.6% | 104% | 103 | 104 | 106% | 85.7% | 92.4% | 96.5% | 99.6% | 103% | 107% | 111% | 94.4% | 104% | 104% | 98% | 118% | 108% | 99.5% | 103%
